The results in this text go back to PubChem BioAssay (Tox21).

A short description of assay [1]: qHTS assay to identify small molecule agonists of the vitamin D receptor (VDR) signaling pathway - cell viability counter screen (AID 743224). Further: potency means the concentration at half of the fitted maximal effect; nearly all actives have a fitted effect of over 50% in size. Put shortly: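 CellTiter-Glo viability readout on VDR-bla cells, measured after 16 h of compound treatment at 37C in the same wells.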
(Quantitative high-throughput screening tests each substance at several concentrations.)

A short description of assay [2]: qHTS assay to identify small molecule antagonists of the vitamin D receptor (VDR) signaling pathway - cell viability counter screen (AID 743225). Further: nearly all actives have a fitted effect of over 50% in size. Further: potency means the concentration at half of the fitted maximal effect. Put shortly: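 Parallel cytotoxicity test: VDR-UAS-bla HEK 293T, 3 nM (final) 1-alpha,25-dihydroxyvitamin D3 with test compound, 16 h, 37C. Endpoint is CellTiter-Glo luminescence in the same wells.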
Assay [3] can be described thus: qHTS assay to identify small molecule antagonists of the retinoid-related orphan receptor gamma (ROR-gamma) signaling pathway - cell viability counter screen (AID 1159520). Further: nearly all actives have a fitted effect of over 50% in size. Further: potency means the concentration at half of the fitted maximal effect. On activity, negative = cytotoxicity: on the % scale 0 is the no-effect control and ±100 the full control effect. Put shortly:
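Cytotoxicity was read from cellular ATP (CellTiter-Glo luminescence) after 16 hr at 37 C with 1 uM doxycycline induction. The inducer was added 2 hr after compound transfer to Tet-on ROR gamma CHO cells.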

Assay [4] concerns the target Nuclear receptor ROR-gamma (Homo sapiens) (UniProt P51449). The assay is described as follows: qHTS assay to identify small molecule antagonists of the retinoid-related orphan receptor gamma (ROR-gamma) signaling pathway (AID 1159521; further: nearly all actives have a fitted effect of over 50% in size; further: potency means the concentration at half of the fitted maximal effect;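 on activity change, negative = inhibition: CHO cells with doxycycline inducible ROR-gamma driving an RORE luciferase reporter; top concentration of the series differs between compounds; on the % scale 0 is the no-effect control and ±100 the full control effect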). Put shortly: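 Decreased RORE-driven luciferase luminescence indicates antagonism. Tet-on RORγ CHO cells received compound, then 1 uM final doxycycline 2 h later; signal read after 16 h incubation.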

Assay [5] in a line: qHTS assay to identify small molecule agonists of the AP-1 signaling pathway - cell viability counter screen (AID 1159525; calls by dose curve; further: nearly all actives have a fitted effect of over 55% in size; further: potency means the concentration at half of the fitted maximal effect). Put shortly:
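Intracellular ATP by Cell Titer Glo luminescence (30 min, RT) in the same ME-180 AP-1-bla wells after the 5 h compound exposure at 37 °C. Normalised to tetra n-octyl ammonium bromide and DMSO controls.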

Assay [6] in a line: qHTS assay to identify small molecule agonists of the RXR signaling pathway - cell viability counter screen (AID 1159529). Further: nearly all actives have a fitted effect of over 50% in size. Further: potency means the concentration at half of the fitted maximal effect.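 On activity change, negative = cytotoxicity: HEK 293T cells carrying an RXR-alpha UAS beta-lactamase reporter; series mostly up to about 77 µM; on the % scale 0 is the no-effect control and ±100 the full control effect.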 Put shortly: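 In this parallel viability measure, GeneBLAzer RXR-alpha HEK 293T cells (2% charcoal-stripped FBS) were given a 5 hr preincubation, treated with compounds 16 hr at 37 C, and read by CellTiter-Glo luminescence.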
A short description of assay [7]: qHTS assay to identify small molecule agonists of the AP-1 signaling pathway (AID 1159526; calls by dose curve; further: on the % scale 0 is the no-effect control and ±100 the full control effect).
The target of assay [8] is Retinoic acid receptor RXR-alpha (Homo sapiens) (UniProt P19793). In words: qHTS assay to identify small molecule agonists of the RXR signaling pathway (AID 1159527; calls by dose curve; further: on the % scale 0 is the no-effect control and ±100 the full control effect; nearly all actives have a fitted effect of over 35% in size). Put shortly: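 16 hr incubation of compound-treated RXR-alpha-UAS-bla HEK 293T cells (2% charcoal-stripped FBS, 37 C) preceded a 2 hr room-temperature LiveBLAzer FRET substrate step and blue/green fluorescence measurement.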
Retinoic acid receptor RXR-alpha (Homo sapiens), sequence (P19793 whole entry, looked up): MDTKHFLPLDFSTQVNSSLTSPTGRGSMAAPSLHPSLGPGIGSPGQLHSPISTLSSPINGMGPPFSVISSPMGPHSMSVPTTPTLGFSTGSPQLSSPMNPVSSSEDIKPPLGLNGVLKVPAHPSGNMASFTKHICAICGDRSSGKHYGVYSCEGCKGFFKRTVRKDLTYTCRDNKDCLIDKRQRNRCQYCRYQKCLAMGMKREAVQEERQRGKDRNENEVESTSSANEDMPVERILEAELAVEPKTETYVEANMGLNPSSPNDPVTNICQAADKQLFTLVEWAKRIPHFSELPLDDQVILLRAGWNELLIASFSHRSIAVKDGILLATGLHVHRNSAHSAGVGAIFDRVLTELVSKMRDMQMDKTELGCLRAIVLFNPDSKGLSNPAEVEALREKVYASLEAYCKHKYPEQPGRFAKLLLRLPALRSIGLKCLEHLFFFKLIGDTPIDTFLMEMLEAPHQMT

“And” between values parts separate entries of the source, which are not always exact repeats. Identical values can stand only once. Results filed as inconclusive are left out. Values without a mark were called inactive. The source made the active and inactive calls. Unless noted, the call rests on the fitted dose curve; in most records, active means well fitted curve in the direction sought with a large enough effect in the repeat runs; inconclusive means weak or mixed curves; inactive means no such curve, though single readings can be large; an effect the other way counts as inactive or inconclusive.

On to `CC1=C(/C=C/C(C)=C/C=C/C(C)=C/C(=O)Nc2ccc(O)cc2)C(C)(C)CCC1`, for which the Potency in assay [1] is 14.2 µM (active) and 10.6 µM (active); in assay [2], 14.2 µM (active) and 10.7 µM (active); in assay [3], 31.4 µM (active) and 13.3 µM (active); in assay [4], 19.8 µM (active) and 8.41 µM (active); in assay [5], 44.8 µM (active); in assay [6], 35.6 µM (active) and 12 µM (active).

On to `CCc1cccc(CC)c1NC(=O)C(=O)O`, for which the Potency entry in assay [3], in assay [4], in assay [5], in assay [7] and in assay [6] was “inactive” in each case.

As for `C/C=C/C(=O)C1=C(C)CCCC1(C)C`, the Potency entry in assay [3], in assay [4], in assay [5], in assay [7] and in assay [6] was “inactive” in each case.

On to `CCCCCCCOC(=O)c1ccccc1C(=O)OCCCCCCC`, for which the Potency result in assay [3], in assay [4], in assay [5], in assay [7], in assay [8] and in assay [6] was “inactive” throughout.

Take `CCCCCCCCCCCCOC(=O)c1cc(O)c(O)c(O)c1`: the Potency in assay [1] was 27.4 µM (active) and 21.9 µM (active); in assay [2], 43.5 µM (active) and 24.5 µM (active); in assay [3], 2.42 µM (active) and 4.86 µM (active); in assay [4] it was 2.16 µM (active) and 2.17 µM (active); in assay [5] it was 43.5 µM (active) and 38.9 µM (active); in assay [6] it was 27.4 µM (active) and 34.7 µM (active).

In the case of `CCOC(=O)CC(C)O` (centres undefined), the Potency result in assay [3], in assay [4], in assay [5], in assay [7] and in assay [6] was “inactive” throughout.

Regarding `CCC(=O)CC(C)CC` (centres undefined), in assay [3], the activity, negative = cytotoxicity was 6.35% [at 0.349 µM]. Besides, in assay [4], the activity change, negative = inhibition is 0.102% [at 0.35 µM]. For the same compound, the viability change, negative = cytotoxic in assay [5] is 5.42% [at 0.29 µM]. For the same compound, the activation in assay [7] was -5.51% [at 0.29 µM]; in assay [8], 2.44% [at 0.29 µM]. Besides, in assay [6], the activity change, negative = cytotoxicity is -1.51% [at 0.29 µM].

For `Clc1cccnc1`, the Potency result in assay [3], in assay [4], in assay [5], in assay [7] and in assay [6] was “inactive” in each case.

Take `CC(C)=CCCC(C)O` (centres undefined): the Potency entry in assay [3], in assay [4], in assay [5], in assay [7], in assay [8] and in assay [6] was “inactive” each time.

On to `OCCCCl`, for which the Potency result in assay [3], in assay [4], in assay [5], in assay [7] and in assay [6] was “inactive” in each case.

As to `c1ccc2c(c1)CCC2`, the Potency entry in assay [3], in assay [4], in assay [5], in assay [7] and in assay [6] was “inactive” each time.

For the compound `CCOC(/C=C(\C)CCC=C(C)C)OCC`, the Potency entry in assay [3], in assay [4], in assay [5], in assay [7] and in assay [6] was “inactive” each time.

For `CC1=CCC(=O)O1`, the Potency result in assay [3], in assay [4], in assay [5], in assay [7], in assay [8] and in assay [6] was “inactive” in each case.

Regarding `C=C/C=C/C=C/CCCCC`, the activity, negative = cytotoxicity in assay [3] is -9.56% [at 19 µM]. In addition, in assay [4], the activity change, negative = inhibition was -0.464% [at 19 µM]. The viability change, negative = cytotoxic in assay [5] was 1.06% [at 15.8 µM]. The activation in assay [7] is 2.42% [at 15.8 µM]. The activity change, negative = cytotoxicity in assay [6] was -9.45% [at 15.8 µM].

In the case of `c1cc[nH]c1`, the Potency entry in assay [3], in assay [4], in assay [5], in assay [7] and in assay [6] was “inactive” each time.

On to `CC1CNCC(C)O1` (centres undefined), for which the Potency entry in assay [3], in assay [4], in assay [5], in assay [7] and in assay [6] was “inactive” each time.

As to `O=CC1CC1`, the Potency result in assay [3], in assay [4], in assay [5], in assay [7] and in assay [6] was “inactive” each time.

As for `O=c1cccc[nH]1`, the Potency result in assay [3], in assay [4], in assay [5], in assay [7] and in assay [6] was “inactive” in each case.

`CCCCOCC`: the Potency entry in assay [3], in assay [4], in assay [5], in assay [7] and in assay [6] was “inactive” in each case.

Consider `COc1ccccc1C=O`, for which the Potency entry in assay [3], in assay [4], in assay [5], in assay [7], in assay [8] and in assay [6] was “inactive” each time.

As to `C=CC(=O)OCCN(CC)CC`, the Potency entry in assay [3], in assay [4], in assay [5], in assay [7] and in assay [6] was “inactive” each time.

`CCCCOC(=O)C(C)CC` (centres undefined): the Potency in assay [1] was 24.5 µM (active). The Potency entry in assay [2], in assay [3], in assay [4], in assay [5], in assay [7] and in assay [6] was “inactive” throughout.

As to `Brc1ccccn1`, the Potency result in assay [3], in assay [4], in assay [5], in assay [7] and in assay [6] was “inactive” in each case.

Take `CCCCCCCCCCCCCCCCCO`: in assay [3], the activity, negative = cytotoxicity is -0.0509% [at 19 µM]. For the same compound, the activity change, negative = inhibition in assay [4] was -0.415% [at 19 µM]. In assay [5], the viability change, negative = cytotoxic is -0.925% [at 15.8 µM]. The activation in assay [7] was -5.53% [at 15.8 µM]. Further, the activity change, negative = cytotoxicity in assay [6] is -0.179% [at 15.8 µM].
